# Source: PubChem BioAssay (NCI)
# This is part of a sample that, as a whole, favours compounds with a hit. Of some 79,000 tested, about 15% had one in any assay. A number with no mark means an inactive call. Activity calls are given as the source filed them. No stated cut-off is given here; in the data, active means growth inhibition above about 70%; inactive means the rest.
# What was measured:
# [1] = NCI Yeast Anticancer Drug Screen. Data for the rad50 strain (AID 155);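 further: 0% = growth of vehicle-only cultures of the same strain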; conditions: S. cerevisiae rad50 strain growth inhibition, hits give high values
# Summary of the method: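 Readout: growth inhibition relative to vehicle-treated cultures. Compound exposure was carried out in a genetically defined yeast strain deficient in DNA damage repair.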
# [2] = NCI Yeast Anticancer Drug Screen. Data for the mec2-1 strain (AID 157); conditions: S. cerevisiae mec2-1 strain, hits give high values
# Summary of the method: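 Strain: mec2-1 (DNA repair/cell cycle alteration). Compound exposure, then growth measured; inhibition expressed relative to vehicle.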
# [3] = NCI Yeast Anticancer Drug Screen. Data for the sgs1 mgt1 strain (AID 161);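 further: 0% = growth of cultures given vehicle only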; conditions: S. cerevisiae sgs1 mgt1 strain, hits give high values
# Summary of the method: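 Test agents were incubated with a DNA-repair-mutant yeast strain. Growth was then read and compared against vehicle-treated controls.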
# [4] = NCI Yeast Anticancer Drug Screen. Data for the cln2 rad14 strain (AID 165);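 further: 0% = growth equal to vehicle treated cultures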; conditions: S. cerevisiae cln2 rad14 strain, hits give high values
# Summary of the method: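 Compounds are applied to the cln2 rad14 yeast strain, and growth is then compared with that of vehicle-treated cultures to give inhibition.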
# [5] = NCI Yeast Anticancer Drug Screen. Data for the bub3 strain (AID 167); conditions: S. cerevisiae bub3 mutant strain, hits give high values
# Summary of the method: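 Readout: yeast growth inhibition, expressed relative to vehicle-only wells. The test organism is a mutant strain from a panel with lesions in DNA repair or checkpoint genes.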
# [6] = NCI Yeast Anticancer Drug Screen. Data for the mlh1 rad18 strain (AID 175); conditions: S. cerevisiae mlh1 rad18 strain growth inhibition, hits give high values
# Summary of the method: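 Read-out is yeast growth inhibition, calculated against vehicle-only controls. The compound was applied to a strain engineered with DNA damage repair alterations.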
# [7] = at 5.0 µM (retest, dose inferred, filed as 0.5)
# [8] = at 50.0 µM (retest, dose inferred, filed as 5.0)
SMILES,"growth inhibition [1, 7]","growth inhibition [1, 8]",growth inhibition ([1]; at 50.0 µM),"growth inhibition [2, 7]","growth inhibition [2, 8]",growth inhibition ([2]; at 50.0 µM),"growth inhibition [3, 7]","growth inhibition [3, 8]",growth inhibition ([3]; at 50.0 µM),"growth inhibition [4, 7]","growth inhibition [4, 8]",growth inhibition ([4]; at 50.0 µM),"growth inhibition [5, 7]","growth inhibition [5, 8]",growth inhibition ([5]; at 50.0 µM),"growth inhibition [6, 7]","growth inhibition [6, 8]",growth inhibition ([6]; at 50.0 µM)
CN(C(=O)c1ccccc1)C1(COC(=O)c2ccccc2)CCCCC1,-6%,3%,16.1%,-28%,-9%,-5.95%,-25%,-11%,-2.75%,1%,1%,21.3%,21%,28%,65.7%,16%,6%,9.9%
CCO/C=C1\C(=O)C=C(C)CC1c1ccc(OC)c(OC)c1OC (configuration not stated),3%,84% (active),53.1%,4%,81% (active),38%,7%,86% (active),47.6%,-5%,55%,16.6%,-8%,80% (active),41.7%,4%,88% (active),86.7% (active)
O=c1ccnc(Nc2ccc[nH]c2=S)[nH]1,-2%,-11%,3.2%,0%,-7%,-3.3%,-1%,-7%,46.2%,-3%,-23%,1.4%,4%,1%,8.85%,-3%,-16%,1.85%
Cc1ccccc1N=Nc1ccccc1,21%,98% (active),99.4% (active),17%,99% (active),99.4% (active),22%,99% (active),99.5% (active),12%,98% (active),99.3% (active),48%,98% (active),99.3% (active),39%,98% (active),99.4% (active)
CSC1NNC2(C(=O)N1)c1ccccc1-c1ccccc12 (configuration not stated),-2%,96% (active),87.3% (active),-15%,98% (active),87.9% (active),2%,96% (active),90.7% (active),9%,96% (active),88.5% (active),13%,97% (active),91.7% (active),-1%,96% (active),88.8% (active)
COc1cc(OC(C)C)cc2c1C(=O)C(C(O)(O)C(F)(F)F)=CC2=O,0%,84% (active),72.4% (active),11%,81% (active),85.5% (active),2%,78% (active),47.7%,5%,85% (active),81.2% (active),6%,88% (active),82.9% (active),-8%,77% (active),92.8% (active)
CC(C)C[C@H](NC(=O)[C@H](Cc1ccccc1)NC(=O)c1cnccn1)B(O)O,55%,87% (active),55.8%,33%,70% (active),30.4%,52%,78% (active),60.9%,76% (active),94% (active),72.9% (active),69%,90% (active),72.6% (active),55%,79% (active),66.7%
Cc1ccccc1SCc1nc2ccccc2c(C)[n+]1[O-],-3%,73% (active),35.5%,4%,63%,45.2%,9%,68%,58.7%,-1%,44%,35%,-1%,69%,59%,42%,89% (active),59.9%
O/N=C\c1ccc(-c2ccccc2)cc1,-17%,87% (active),74% (active),-13%,64%,47.6%,-8%,88% (active),87% (active),17%,67%,51.1%,2%,83% (active),77.7% (active),6%,91% (active),49.6%
CCCCC#CC(=O)OCCC,-1%,2%,26.6%,0%,2%,15.8%,2%,2%,22.4%,-1%,-1%,85.5% (active),1%,0%,-22.4%,-2%,-1%,-9.75%
Oc1c(Cl)ccc2cccnc12,97% (active),98% (active),92% (active),98% (active),99% (active),93.8% (active),91% (active),80% (active),94.1% (active),98% (active),97% (active),92.5% (active),99% (active),99% (active),92.8% (active),95% (active),98% (active),91.7% (active)
CC(NC(=O)OCc1ccccc1)C(=O)NC(Cc1ccccc1)C(=O)OCc1ccccc1 (configuration not stated),1%,5%,-17.6%,37%,2%,-5.05%,-2%,-1%,22%,5%,2%,36.6%,-3%,-7%,-4.4%,1%,7%,6.45%
O=CNC(CCCC(=O)O)Cc1cc2ccccc2c2ccccc12 (configuration not stated),5%,17%,94.5% (active),13%,31%,95% (active),5%,11%,95.6% (active),7%,22%,93.7% (active),-8%,-4%,94.8% (active),-3%,9%,94.5% (active)
CO[C@H]1C[C@@H]2CC[C@@H](C)[C@@](O)(O2)C(=O)C(=O)N2CCCC[C@H]2C(=O)O[C@H]([C@H](C)C[C@@H]2CC[C@@H](OC(=O)C(C)(CO)CO)[C@H](OC)C2)CC(=O)[C@H](C)/C=C(\C)[C@@H](O)[C@@H](OC)C(=O)[C@H](C)C[C@H](C)/C=C/C=C/C=C/1C,98% (active),97% (active),82.5% (active),99% (active),98% (active),86.8% (active),98% (active),98% (active),87.3% (active),93% (active),88% (active),88% (active),97% (active),96% (active),89.5% (active),98% (active),97% (active),89.5% (active)
CCN(CC)c1c(C(=O)/C=C/c2ccc(Cl)cc2)c(-c2ccccc2)nn(C)c1=O,18%,85% (active),82.5% (active),15%,91% (active),85.9% (active),14%,73% (active),81% (active),7%,82% (active),83.7% (active),8%,92% (active),84% (active),24%,92% (active),81.8% (active)
Cc1nn(C(=O)c2ccccc2O)c2c1C(c1ccco1)SC(N)=N2 (configuration not stated),-6%,65%,67.5%,11%,59%,38.8%,8%,64%,57%,10%,52%,43.6%,7%,86% (active),69%,11%,86% (active),59.3%
Cc1ccc(SC2C(=O)C3(C)CCC2C3(C)C)cc1 (configuration not stated),-1%,32%,64.2%,-1%,27%,28.8%,-2%,44%,72.2% (active),-1%,1%,-21.7%,2%,28%,37.5%,0%,52%,82% (active)
ON(C(=Nc1ccc(Cl)cc1)c1ccccc1)c1ccccc1,-10%,98% (active),98% (active),7%,99% (active),99.2% (active),-5%,99% (active),99% (active),-11%,98% (active),99.2% (active),7%,98% (active),98.8% (active),9%,99% (active),99% (active)
Cc1cc(NCCCN(C)C)c2cc3ccc4cccc5ccc(c2n1)c3c45,1%,54%,95.2% (active),-12%,23%,90.4% (active),-3%,47%,94.8% (active),-2%,25%,63.8%,-2%,20%,94.5% (active),-2%,58%,97.3% (active)
